Sfp inh – Sfp phosphopantetheinyl transferase inhibition. Q9F4F7. 310,000 tested, 3.5% active. AID 1490. Potency, µM, for the others: largest response in the series, negative = inhibition, actives largely listed as inhibitors. Biochemical Sfp PPTase activity, qHTS;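 further: the enzyme is Sfp with the accession as filed and its product quenches rhodamine fluorescence; potency means the concentration at half of the fitted maximal effect; 0% = enzyme reaction without inhibitor and -100% = no enzyme wells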
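Step 1, compound plus 15 nM Sfp-PPTase, 15 min, room temperature. Step 2, add rhodamine-CoA (5 uM) and BHQ-2-YbbR (12.5 uM). Step 3, read 525/598 nm fluorescence at 0 and 30 min.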
G9a inh – inhibitors of human histone lysine methyltransferase G9a. Q96KQ7. G9a H3K9 monomethylation, AlphaScreen, 2 h. Potency, µM (series often up to 102 µM), inactives show at the top dose activity, negative = inhibition, actives largely listed as inhibitors. 350,000 tested, 8.8% active. AID 504332; further: potency means the concentration at half of the fitted maximal effect; nearly all actives have a fitted effect of over 75% in size
Target sequence (Q96KQ7 913-1193 limits assumed): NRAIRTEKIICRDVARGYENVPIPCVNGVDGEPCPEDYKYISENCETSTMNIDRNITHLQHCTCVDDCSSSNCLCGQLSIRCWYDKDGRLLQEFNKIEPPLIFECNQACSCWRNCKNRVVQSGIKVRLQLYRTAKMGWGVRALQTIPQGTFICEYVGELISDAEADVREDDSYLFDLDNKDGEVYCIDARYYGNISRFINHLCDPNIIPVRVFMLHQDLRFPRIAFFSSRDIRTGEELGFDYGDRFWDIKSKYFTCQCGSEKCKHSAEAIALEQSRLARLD
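Using a bead-based AlphaScreen, monomethylated H3K9 product from 2 h room-temperature reactions (G9a 20 nM, peptide 500 nM, SAM 20 uM) was detected with 0.5 ug/mL rabbit anti-H3K9me1 antibody.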
MmCpn inh – M. maripaludis TRiC chaperonin inhibition | 330,000 tested, 0.031% active | Potency, µM (top dose mostly 76.9 µM), inactives show at the highest dose activity, negative = inhibition, usual class: inhibitors | purified Mm-Cpn ATPase, ADP Transcreener TR-FRET | AID 504842; further: potency means the concentration at half of the fitted maximal effect; nearly all actives have a fitted effect of over 80% in size
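Purified archaeal chaperonin (25 nM final) was preincubated with compound for 10 min at 37°C, then ATP (10 uM final) was added for 30 min at 37°C in Tris pH 7.4/KCl/MgCl2/DTT buffer. ADP was quantified by HTRF Transcreener TR-FRET.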
PLK1 PBD block – PLK1 (human) polo-box domain binding inhibition. Plk1 PBD binding of FITC phosphopeptide, fluorescence polarization. Potency, µM, for inactives: max response, negative = inhibition, usual class: inhibitors. 360,000 tested, 2.8% active; further: potency means the concentration at half of the fitted maximal effect; series mostly up to about 57 µM; nearly all actives have a fitted effect of over 65% in size
CCT modulator – modulators of cytosolic chaperonin (CCT/TRiC) activity. 360,000 tested, 0.3% active. purified chaperonin ATPase assay, HTRF ADP detection, 30 min. activity change, % (no concentration beside the values), hits read low; in the data active means activity change below about -30%
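TRiC (40 or 20 nM final, by batch activity) in 30 mM Tris pH 7.4, 100 mM KCl, 5 mM MgCl2, 1 mM DTT was treated with compound at 76 uM single dose, then 10 uM ATP, 30 min at 37 °C. ADP was read by HTRF Transcreener.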
VDR inh – vitamin D3 receptor (human) inhibition; VDR-SRC2-3 peptide fluorescence polarization, 2 h; Potency, µM, inactives show max response, negative = inhibition, most hits filed as inhibitors; 400,000 tested, 0.93% active; further: potency means the concentration at half of the fitted maximal effect
Target sequence (P11473 whole entry, looked up): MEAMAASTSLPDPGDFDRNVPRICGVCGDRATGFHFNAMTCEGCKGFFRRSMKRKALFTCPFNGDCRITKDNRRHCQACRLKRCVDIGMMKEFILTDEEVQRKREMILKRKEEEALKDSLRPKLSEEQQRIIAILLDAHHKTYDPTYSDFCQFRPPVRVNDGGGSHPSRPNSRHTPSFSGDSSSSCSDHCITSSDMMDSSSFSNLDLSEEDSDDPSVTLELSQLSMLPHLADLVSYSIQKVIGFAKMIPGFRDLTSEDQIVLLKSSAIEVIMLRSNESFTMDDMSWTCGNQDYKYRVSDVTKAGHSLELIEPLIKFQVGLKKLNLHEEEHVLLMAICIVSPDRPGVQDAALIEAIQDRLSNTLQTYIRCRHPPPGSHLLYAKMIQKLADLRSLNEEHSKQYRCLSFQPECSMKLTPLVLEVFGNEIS
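Signal is fluorescence polarization, reporting how far test compounds block the interaction of VDR with the SRC2-3 coregulator peptide after a 2 h room-temperature incubation.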
Active calls of the source: *; ? = inconclusive; . = not tested or not shown; [ ] = dose if it differs, or a comment. An excerpt weighted towards active compounds, which were near 10% of everything screened. Unless noted, the call rests on the fitted dose curve; in most records, active means well fitted curve in the direction sought with a large enough effect; inconclusive means small, poorly fitted or top-dose-only effect, or another doubt; inactive means no such curve, though single readings can be large; an effect the other way counts as inactive or inconclusive. Unless noted, on the % scale 0 is the no-effect control and ±100 the full control effect.

SMILES	Sfp inh	G9a inh	MmCpn inh	PLK1 PBD block	CCT modulator	VDR inh
Cc1ccc(Nc2c(-c3ccco3)nc3ccccn23)cc1	?	39.8µM*	-9.1%	-7.2%	-1.8	-8.3%
Cc1cc(OCCN2CC(C)OC(C)C2)ccc1[N+](=O)[O-] (stereo not drawn)	-25.8%	12.6µM*	?	-4.4%	1.1	2.8%
O=C(OCc1cc(=O)n2nc(-c3cccs3)sc2n1)c1ccc(Cl)cc1	.	14.2%[59 µM]	.	.	.	6.7%
CCN(CC)c1ccc(NC(=O)CN2CCN(CC(=O)Nc3ccccc3F)CC2)cc1	2.8%	?	-0.1%	-0.2%	-2.0	-11.3%
S=c1[nH]nc(Nc2ccc(Cl)cc2)s1	?	.	-1.4%	13.4µM*	-3.0	?
Cc1ccsc1/C=C/c1ccc2cccc(O)c2n1	50.1µM*	?	-1.1%	-5.3%	-1.1	6.4%
CCOC(=O)N1CCN(Cc2nc3cc([N+](=O)[O-])ccc3n2C(C)C)CC1	.	-16.1%[59 µM]	.	.	.	15.7%
CCOc1cccc2c1OC1(C)CC2NC(=O)N1c1ccc(OC)cc1 (stereo not drawn)	11.0%	-35.9%	0.5%	13.4µM*	0.8	-10.7%
CC(=O)c1cccc(NC(=O)c2nc(-c3ccccc3)n(-c3ccccc3C)n2)c1	.	-35.2%[59 µM]	.	.	.	14.3%
S=C1NC(c2cccs2)=CC(c2ccc(Br)cc2)N1 (stereo not drawn)	-20.9%	15.8µM*	-2.5%	?	-1.5	?
COc1cc2cc3c4c(cc(OC)c(OC)c4c2cc1OC)CCN3C	70.8µM*	.	.	.	.	.
COc1cc([N+](=O)[O-])ccc1NC(=S)Nn1cnnc1	20µM*	10µM*	-0.2%	9.47µM*	-0.6	?
Cc1nc(N2CCOCC2)c2nc(-c3ccccc3)n(CCN3CCCCC3)c2n1	27.0%	.	.	.	.	.
O=C(/C=C/c1ccc(OC(F)F)cc1)OCC(=O)N1CCc2ccccc21	.	44.7µM*	-2.5%	-4.5%	-0.1	12.8%
CN(CC(=O)Nc1ccc(N2CCOCC2)cc1)C(=O)CCNC(=O)c1ccc(Br)cc1	.	44.7µM*	1.5%	-12.0%	2.2	-3.2%
CC(=O)N1CCC2(CC1)OC(=O)C(C)=C2C(=O)NCc1ccc(Cl)cc1	.	6.0%[59 µM]	.	.	.	-5.2%
Cc1ccc(C(=O)C[n+]2cc(-c3ccc(C)cc3)n3c2CCCCC3)cc1	2.7%	?	-0.7%	-4.1%	0.1	-3.5%
Cc1ccccc1Cn1c(=O)n(CCCCC(=O)NCc2ccccc2Cl)c(=O)c2ccccc21	.	-35.5%[59 µM]	.	.	.	-5.6%
S=C(Cc1cccnc1)N1CCOCC1	-69.2%	2.24µM*	-6.7%	23.8µM*	1.6	?
S=C(Nc1ccc2nc(-c3ccccn3)c(-c3ccccn3)nc2c1)N1CCCCCC1	39.8µM*	20µM*	-3.3%	?	-0.6	6.0%
Cc1cc(OCC(=O)Nc2c(C(=O)c3ccccc3)oc3ccccc23)cc(C)c1Cl	.	5.0%[59 µM]	.	.	.	4.5%
CC(=O)Nc1ccc(NC2CCCCC2NS(=O)(=O)c2ccc(Cl)cc2)cc1 (stereo not drawn)	14.6%	39.8µM*	1.0%	2.2%	-0.2	0.3%
COc1ccc(/C(C)=N/Nc2ccc(C(=O)O)cc2)c(OC)c1	0.9%	1.58µM*	-2.6%	2.6%	-9.2	-9.7%
CCOc1ccc(CNC(=O)c2ccc3c(c2)nc2n3CCC(C)C2)cc1OC (stereo not drawn)	.	5.0%[59 µM]	.	.	.	5.9%
Cc1ccc2cc(C=C(C#N)C#N)c(N3CCCCC3)nc2c1	-12.8%	44.7µM*	?	?	0.2	?
SMILES	Sfp inh	G9a inh	MmCpn inh	PLK1 PBD block	CCT modulator	VDR inh
O=C(COC(=O)Cn1nnc2ccccc21)Nc1ccccc1Br	-7.1%	-17.3%[59 µM]	-1.0%	29.9µM*	-0.4	?
Cn1c(=O)n(-c2ccc(Br)cc2F)c(=O)c2sc3ccccc3c21	.	?	.	.	.	2.3%
O=C(CN(Cc1ccco1)C(=O)CNS(=O)(=O)c1ccc(F)cc1)NCc1ccc(F)cc1	-0.4%	14.4%[12.7 µM]	1.2%	-3.9%	-1.3	10.7%
Clc1ccc2c(c1)-c1ccccc1C1=NCCN12	.	.	.	3.9%	0.5	.
O=C(O)c1cc(-c2cccnc2)nn1-c1ccccn1	17.4%	28.2µM*	-0.4%	-2.9%	1.7	-19.4%
Cc1ccc(C(=O)Nc2nnc(S(=O)(=O)N3CCCCCC3)s2)cc1	16.9%	7.94µM*	-7.8%	-21.2%	-0.3	-0.1%
COc1ccc(NC(=O)c2nnn(Cc3cccc(F)c3)c2N)c(OC)c1	-4.8%	0.3%[59 µM]	-4.0%	-7.7%	-2.0	-10.1%
COc1ccc(-c2nc3ccccc3s2)cc1NC(=O)c1cccc(F)c1	.	-44.3%[59 µM]	.	.	.	0.6%
O=S(=O)(c1ccc(=S)[nH]c1)N1CCCC1	.	.	-4.8%	?	1.5	?
CCOc1cc(C2C(C(N)=O)=C(C)Nc3ncnn32)cc(Br)c1O (stereo not drawn)	.	-6.4%[59 µM]	.	.	.	13.5%
Cc1ccc(Nc2cc(C(=O)NC3CCCC3)c3ccccc3n2)cc1C	.	5.0%[59 µM]	.	.	.	4.5%
Cc1cc(C)c(C)c(OCC(O)CN2CCN(c3ccccn3)CC2)c1 (stereo not drawn)	0.4%	79.4µM*	1.0%	-1.4%	0.2	9.8%
Nc1cccc(B(O)O)c1	10.0%	.	.	.	.	-9.8%
Cc1ccc2nc(-c3ccco3)c(Nc3ccc4c(c3)OCCO4)n2c1	.	?	.	.	.	-9.7%
Cc1ccc(C(=O)Nc2nc(=O)n(C(=O)CC(C)C)s2)cc1	16.1%	-43.5%[12.7 µM]	3.6%	-19.4%	-24.4	?
Cc1nc(N2C(=O)c3oc4ccccc4c(=O)c3C2c2cccc(OCCC(C)C)c2)sc1C (stereo not drawn)	.	-1.7%[59 µM]	.	.	.	-7.4%
Cc1ccc(S(=O)(=O)Nc2ccc3ccccc3c2[N+](=O)[O-])cc1	.	.	.	29.9µM*	-3.2	-15.8%
S=C(c1ccc(-c2cccc(Cl)c2)o1)N1CCCCC1	-42.9%	11.2µM*	-1.4%	?	10.9	3.6%
CC(=O)Nc1sc2c(c1C(c1ccccn1)N1CCN(C)CC1)CCCC2 (stereo not drawn)	-6.1%	-36.9%	1.1%	2.2%	0.3	-1.6%
CCN(CC)C(=O)c1ccc2c(c1)N(Cc1ccc(C(F)(F)F)cc1)C(=O)c1ccccc1S2	.	-13.9%[59 µM]	.	.	.	?
C[C@]1(OC(=O)/C=C\c2ccccc2)C[C@@H](O)[C@@]2(O)C=CO[C@@H](O[C@H]3O[C@@H](CO)[C@@H](O)[C@@H](O)[C@@H]3O)[C@H]21	4.5%	19.8%[21.5 µM]	.	.	.	9.3%
CC1S/C(=N/N=C/c2cccc([N+](=O)[O-])c2)NC1=O (stereo not drawn)	-11.8%	12.6µM*	-0.2%	4.5%	1.6	4.5%
CC(C)c1nc(SCC(=O)N2CCCc3ccccc32)c2c(=O)n(C)c(=O)n(C)c2n1	44.7µM*	-2.4%[59 µM]	2.4%	1.6%	1.1	-4.5%

Screening data (PubChem)
